According to PMC7862700, “An all-to-all approach to the identification of sequence-specific readers for epigenetic DNA modifications on cytosine”:

Tests used:
Test in all cases: DAPPL (digital affinity profiling via proximity ligation, sequencing); 10 mM Tris-HCl pH 7.5, 50 mM NaCl, 1 mM DTT, 4% glycerol, room temperature, 30 min; GST-TFs on glutathione beads, 16-mer random dsDNA library, 0.1% formaldehyde crosslink after washing; high values mean tight binding
FEV = target: T1, FEV (Homo sapiens, UniProt Q99581 1-238); conditions: protein: recombinant; tags: N-terminal GST; dsDNA, one strand shown
T1 sequence: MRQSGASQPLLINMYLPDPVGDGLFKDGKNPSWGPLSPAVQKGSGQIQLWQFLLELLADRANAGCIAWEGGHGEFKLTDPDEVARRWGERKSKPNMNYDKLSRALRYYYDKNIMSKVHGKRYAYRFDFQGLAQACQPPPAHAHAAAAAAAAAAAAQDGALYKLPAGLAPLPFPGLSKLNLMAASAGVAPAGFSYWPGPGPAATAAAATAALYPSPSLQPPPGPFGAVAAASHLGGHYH
Method in brief: (§1)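 In yeast, human transcription factors were expressed with a GST fusion, then pulled down on glutathione beads and given DNA barcodes. Pooled with a tag-only sample, they were exposed to 200 nmole of a 16-mer random double-stranded DNA library (Tris/NaCl/DTT/glycerol buffer, room temperature, 30 min), washed, crosslinked with 0.1% formaldehyde, proximity-ligated using BsaI/T4 ligase for 1 h at 37 °C, PCR-amplified and read on an Illumina NextSeq500. Each hexamer's frequency of reads for a factor, divided by the matching frequency for the tag-only sample, gives the binding signal.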

ETV5 = ETV5 (Homo sapiens, UniProt P41161 1-510); conditions: protein: recombinant; tags: N-terminal GST; dsDNA, one strand shown
ETV5, sequence (P41161 whole entry): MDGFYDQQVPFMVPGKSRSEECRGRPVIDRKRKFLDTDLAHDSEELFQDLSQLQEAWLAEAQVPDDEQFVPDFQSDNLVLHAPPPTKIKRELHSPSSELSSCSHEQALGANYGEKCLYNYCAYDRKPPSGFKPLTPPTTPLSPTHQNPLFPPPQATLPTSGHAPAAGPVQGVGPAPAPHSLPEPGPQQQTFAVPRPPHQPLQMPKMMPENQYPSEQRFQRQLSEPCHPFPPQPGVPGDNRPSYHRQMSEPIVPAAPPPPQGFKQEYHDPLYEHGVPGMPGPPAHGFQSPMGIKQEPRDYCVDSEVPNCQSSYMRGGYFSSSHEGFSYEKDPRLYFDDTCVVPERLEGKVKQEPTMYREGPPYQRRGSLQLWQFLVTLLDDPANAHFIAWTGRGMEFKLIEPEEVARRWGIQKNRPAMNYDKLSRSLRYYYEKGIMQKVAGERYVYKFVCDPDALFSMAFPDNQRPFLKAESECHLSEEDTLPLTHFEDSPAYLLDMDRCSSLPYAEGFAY
Method in brief: as §1

HSF1 = HSF1 (Homo sapiens, UniProt Q00613 1-529); conditions: protein: recombinant; tags: N-terminal GST; chain copies: 3; dsDNA, one strand shown
HSF1, sequence (Q00613 whole entry): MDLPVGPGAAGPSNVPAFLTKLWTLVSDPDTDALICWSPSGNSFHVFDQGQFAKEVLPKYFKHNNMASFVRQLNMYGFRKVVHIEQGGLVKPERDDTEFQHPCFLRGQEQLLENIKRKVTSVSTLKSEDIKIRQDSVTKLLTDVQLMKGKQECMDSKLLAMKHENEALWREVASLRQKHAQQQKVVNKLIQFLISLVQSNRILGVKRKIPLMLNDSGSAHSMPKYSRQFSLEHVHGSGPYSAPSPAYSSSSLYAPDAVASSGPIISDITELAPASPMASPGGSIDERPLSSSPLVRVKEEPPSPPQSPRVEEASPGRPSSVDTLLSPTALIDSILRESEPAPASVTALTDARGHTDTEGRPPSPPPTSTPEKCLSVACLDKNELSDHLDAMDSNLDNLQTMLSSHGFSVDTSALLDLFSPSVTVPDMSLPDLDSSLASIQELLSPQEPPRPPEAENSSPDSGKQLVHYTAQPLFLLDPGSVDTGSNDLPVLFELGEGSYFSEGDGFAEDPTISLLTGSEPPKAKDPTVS
Method in brief: as §1

SPIC = target: T2, SPIC (Homo sapiens, UniProt Q8N5J4 1-248); conditions: protein: recombinant; tags: N-terminal GST; dsDNA, one strand shown
T2 sequence: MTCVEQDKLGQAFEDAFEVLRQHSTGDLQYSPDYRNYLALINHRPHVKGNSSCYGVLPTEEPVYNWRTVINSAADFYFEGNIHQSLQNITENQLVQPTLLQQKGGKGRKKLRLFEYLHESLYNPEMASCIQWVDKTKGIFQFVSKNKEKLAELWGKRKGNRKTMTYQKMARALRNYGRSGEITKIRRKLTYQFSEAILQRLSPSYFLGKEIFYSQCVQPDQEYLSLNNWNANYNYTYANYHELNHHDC
Method in brief: as §1

ELF4 = ELF4 (Homo sapiens, UniProt Q99607 1-663); conditions: protein: recombinant; tags: N-terminal GST; dsDNA, one strand shown
ELF4, sequence (Q99607 whole entry): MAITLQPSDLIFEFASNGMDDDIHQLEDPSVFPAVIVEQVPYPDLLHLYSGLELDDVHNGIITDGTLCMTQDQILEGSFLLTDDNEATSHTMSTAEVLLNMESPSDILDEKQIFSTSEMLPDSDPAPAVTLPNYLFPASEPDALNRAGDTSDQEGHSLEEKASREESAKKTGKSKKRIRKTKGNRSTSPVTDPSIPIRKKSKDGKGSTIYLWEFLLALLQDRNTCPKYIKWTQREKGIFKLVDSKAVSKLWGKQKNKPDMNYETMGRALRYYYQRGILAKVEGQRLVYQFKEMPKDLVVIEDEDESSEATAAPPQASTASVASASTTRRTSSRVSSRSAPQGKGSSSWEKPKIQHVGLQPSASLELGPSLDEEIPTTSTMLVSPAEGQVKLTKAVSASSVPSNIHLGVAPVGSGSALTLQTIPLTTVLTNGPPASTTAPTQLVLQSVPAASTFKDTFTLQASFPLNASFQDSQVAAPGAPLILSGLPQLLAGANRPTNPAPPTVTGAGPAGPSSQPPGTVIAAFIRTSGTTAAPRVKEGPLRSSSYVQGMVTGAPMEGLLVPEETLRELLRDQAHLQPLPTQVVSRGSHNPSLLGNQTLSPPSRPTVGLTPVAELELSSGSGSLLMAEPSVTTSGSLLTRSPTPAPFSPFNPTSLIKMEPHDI
Method in brief: as §1

ELK4 = target: T3, ELK4 (Homo sapiens, UniProt P28324-2 1-405); conditions: protein: recombinant; tags: N-terminal GST; dsDNA, one strand shown
T3 sequence: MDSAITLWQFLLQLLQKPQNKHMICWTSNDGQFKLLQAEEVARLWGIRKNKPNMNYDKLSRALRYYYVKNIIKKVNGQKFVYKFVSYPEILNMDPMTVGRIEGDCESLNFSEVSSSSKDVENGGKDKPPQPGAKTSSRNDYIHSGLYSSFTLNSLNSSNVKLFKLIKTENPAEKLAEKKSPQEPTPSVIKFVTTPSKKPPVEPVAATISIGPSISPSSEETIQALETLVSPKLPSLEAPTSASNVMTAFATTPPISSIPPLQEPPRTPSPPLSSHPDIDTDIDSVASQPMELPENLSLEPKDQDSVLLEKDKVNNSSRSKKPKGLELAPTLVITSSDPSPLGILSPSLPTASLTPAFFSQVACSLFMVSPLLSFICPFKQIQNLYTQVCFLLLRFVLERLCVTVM
Method in brief: as §1

ETV2 = target: T4, ETV2 (Homo sapiens, UniProt O00321 1-342); conditions: protein: recombinant; tags: N-terminal GST; dsDNA, one strand shown
T4 sequence: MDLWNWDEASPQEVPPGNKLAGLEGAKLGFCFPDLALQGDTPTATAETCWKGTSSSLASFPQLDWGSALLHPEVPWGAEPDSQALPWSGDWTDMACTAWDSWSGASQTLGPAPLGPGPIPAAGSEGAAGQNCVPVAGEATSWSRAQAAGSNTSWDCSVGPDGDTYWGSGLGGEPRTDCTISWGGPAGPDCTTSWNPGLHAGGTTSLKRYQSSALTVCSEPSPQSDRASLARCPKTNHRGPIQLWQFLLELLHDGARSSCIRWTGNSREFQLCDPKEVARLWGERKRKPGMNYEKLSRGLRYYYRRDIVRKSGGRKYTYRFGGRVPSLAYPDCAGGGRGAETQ
Method in brief: as §1

ELF3 = target: T5, ELF3 (Homo sapiens, UniProt P78545 1-371); conditions: protein: recombinant; tags: N-terminal GST; dsDNA, one strand shown
T5 sequence: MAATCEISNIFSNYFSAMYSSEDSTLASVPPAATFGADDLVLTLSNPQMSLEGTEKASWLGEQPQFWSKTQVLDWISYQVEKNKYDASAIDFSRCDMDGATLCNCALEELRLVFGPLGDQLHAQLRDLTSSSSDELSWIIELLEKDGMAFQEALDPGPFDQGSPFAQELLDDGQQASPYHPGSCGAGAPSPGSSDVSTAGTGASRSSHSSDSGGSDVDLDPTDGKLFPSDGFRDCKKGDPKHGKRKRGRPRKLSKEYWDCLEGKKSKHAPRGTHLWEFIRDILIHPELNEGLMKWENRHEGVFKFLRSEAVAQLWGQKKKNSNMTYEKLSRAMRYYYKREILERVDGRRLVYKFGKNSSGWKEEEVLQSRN
Method in brief: as §1

CRX = CRX (Homo sapiens, UniProt O43186 1-299); conditions: protein: recombinant; tags: N-terminal GST; dsDNA, one strand shown
CRX, sequence (O43186 whole entry): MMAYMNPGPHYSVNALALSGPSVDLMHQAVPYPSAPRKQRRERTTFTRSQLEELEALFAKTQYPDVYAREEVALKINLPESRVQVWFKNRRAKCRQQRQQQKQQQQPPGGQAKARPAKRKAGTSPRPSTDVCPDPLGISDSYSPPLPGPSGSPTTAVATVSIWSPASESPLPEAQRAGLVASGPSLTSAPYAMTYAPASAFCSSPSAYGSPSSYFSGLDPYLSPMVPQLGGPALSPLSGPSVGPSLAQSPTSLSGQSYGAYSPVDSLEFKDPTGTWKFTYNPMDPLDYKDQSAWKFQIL
Method in brief: as §1

ETV1 = ETV1 (Homo sapiens, UniProt P50549 1-477); conditions: protein: recombinant; tags: N-terminal GST; dsDNA, one strand shown
ETV1, sequence (P50549 whole entry): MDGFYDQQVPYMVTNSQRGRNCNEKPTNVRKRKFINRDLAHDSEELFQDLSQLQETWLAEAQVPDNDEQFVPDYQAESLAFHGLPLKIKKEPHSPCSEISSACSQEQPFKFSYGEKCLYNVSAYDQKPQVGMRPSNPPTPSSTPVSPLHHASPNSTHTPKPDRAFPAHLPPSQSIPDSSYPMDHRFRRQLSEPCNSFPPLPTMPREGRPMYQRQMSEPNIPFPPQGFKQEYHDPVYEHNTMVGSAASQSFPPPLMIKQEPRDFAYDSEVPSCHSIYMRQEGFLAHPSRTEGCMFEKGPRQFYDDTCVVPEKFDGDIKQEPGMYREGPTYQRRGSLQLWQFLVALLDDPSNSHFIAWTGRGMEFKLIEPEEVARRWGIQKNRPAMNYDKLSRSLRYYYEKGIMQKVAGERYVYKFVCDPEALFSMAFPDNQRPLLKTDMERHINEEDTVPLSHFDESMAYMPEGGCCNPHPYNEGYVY
Method in brief: as §1

ERF = target: T6, ERF (Homo sapiens, UniProt P50548 1-548); conditions: protein: recombinant; tags: N-terminal GST; dsDNA, one strand shown
T6 sequence: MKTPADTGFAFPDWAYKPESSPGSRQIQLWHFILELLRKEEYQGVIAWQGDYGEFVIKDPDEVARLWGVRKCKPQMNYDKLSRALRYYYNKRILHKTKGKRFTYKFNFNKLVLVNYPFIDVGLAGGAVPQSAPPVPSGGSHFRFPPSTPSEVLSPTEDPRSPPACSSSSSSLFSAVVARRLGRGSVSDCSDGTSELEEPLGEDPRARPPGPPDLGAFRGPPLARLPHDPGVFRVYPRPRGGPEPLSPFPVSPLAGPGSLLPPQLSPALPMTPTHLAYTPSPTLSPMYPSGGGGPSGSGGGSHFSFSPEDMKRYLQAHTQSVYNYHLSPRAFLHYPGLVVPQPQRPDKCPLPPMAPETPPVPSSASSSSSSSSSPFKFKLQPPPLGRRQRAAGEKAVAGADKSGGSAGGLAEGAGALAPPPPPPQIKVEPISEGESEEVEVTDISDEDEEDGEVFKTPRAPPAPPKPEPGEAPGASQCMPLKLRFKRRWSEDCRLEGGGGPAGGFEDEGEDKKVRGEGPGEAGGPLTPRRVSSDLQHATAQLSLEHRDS
Method in brief: as §1

ETV3L = target: T7, ETV3L (Homo sapiens, UniProt Q6ZN32 1-361); conditions: protein: recombinant; tags: N-terminal GST; dsDNA, one strand shown
T7 sequence: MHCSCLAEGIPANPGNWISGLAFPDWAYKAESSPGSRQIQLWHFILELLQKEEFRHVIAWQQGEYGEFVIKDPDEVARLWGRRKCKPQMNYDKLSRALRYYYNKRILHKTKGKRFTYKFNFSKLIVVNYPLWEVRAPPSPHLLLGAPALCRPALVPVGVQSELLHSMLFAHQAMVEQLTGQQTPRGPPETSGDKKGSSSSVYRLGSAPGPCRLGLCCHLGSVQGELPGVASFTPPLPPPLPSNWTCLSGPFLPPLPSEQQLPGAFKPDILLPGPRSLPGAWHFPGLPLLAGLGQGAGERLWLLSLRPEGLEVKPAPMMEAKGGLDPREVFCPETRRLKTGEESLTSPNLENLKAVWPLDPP
Method in brief: as §1

ETS2 = target: T8, ETS2 (Homo sapiens, UniProt P15036 1-469); conditions: protein: recombinant; tags: N-terminal GST; dsDNA, one strand shown
T8 sequence: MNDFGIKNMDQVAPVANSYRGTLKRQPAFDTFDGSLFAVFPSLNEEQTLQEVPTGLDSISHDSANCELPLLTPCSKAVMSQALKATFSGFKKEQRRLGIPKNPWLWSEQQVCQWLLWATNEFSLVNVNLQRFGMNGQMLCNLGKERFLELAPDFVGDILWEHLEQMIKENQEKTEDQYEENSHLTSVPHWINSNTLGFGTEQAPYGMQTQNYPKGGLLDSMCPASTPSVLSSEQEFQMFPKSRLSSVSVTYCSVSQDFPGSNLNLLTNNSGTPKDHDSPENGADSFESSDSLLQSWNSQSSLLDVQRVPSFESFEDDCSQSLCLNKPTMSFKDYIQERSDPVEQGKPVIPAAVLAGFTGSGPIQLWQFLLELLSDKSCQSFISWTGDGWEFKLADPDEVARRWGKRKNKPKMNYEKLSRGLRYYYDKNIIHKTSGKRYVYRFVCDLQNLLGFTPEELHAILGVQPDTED
Method in brief: as §1

SPDEF = target: T9, SPDEF (Homo sapiens, UniProt O95238 1-335); conditions: protein: recombinant; tags: N-terminal GST; dsDNA, one strand shown
T9 sequence: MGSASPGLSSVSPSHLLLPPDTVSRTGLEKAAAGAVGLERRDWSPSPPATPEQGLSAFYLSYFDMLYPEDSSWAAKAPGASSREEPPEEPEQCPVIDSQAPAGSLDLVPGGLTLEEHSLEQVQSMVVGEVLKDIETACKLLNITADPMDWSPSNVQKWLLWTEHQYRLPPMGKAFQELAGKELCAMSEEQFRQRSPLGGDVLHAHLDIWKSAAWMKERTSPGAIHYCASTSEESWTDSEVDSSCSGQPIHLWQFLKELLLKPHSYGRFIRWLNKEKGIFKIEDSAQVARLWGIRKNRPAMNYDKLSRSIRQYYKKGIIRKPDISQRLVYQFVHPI
Method in brief: as §1

ETV7 = target: T10, ETV7 (Homo sapiens, UniProt Q9Y603 1-341); conditions: protein: recombinant; tags: N-terminal GST; dsDNA, one strand shown
T10 sequence: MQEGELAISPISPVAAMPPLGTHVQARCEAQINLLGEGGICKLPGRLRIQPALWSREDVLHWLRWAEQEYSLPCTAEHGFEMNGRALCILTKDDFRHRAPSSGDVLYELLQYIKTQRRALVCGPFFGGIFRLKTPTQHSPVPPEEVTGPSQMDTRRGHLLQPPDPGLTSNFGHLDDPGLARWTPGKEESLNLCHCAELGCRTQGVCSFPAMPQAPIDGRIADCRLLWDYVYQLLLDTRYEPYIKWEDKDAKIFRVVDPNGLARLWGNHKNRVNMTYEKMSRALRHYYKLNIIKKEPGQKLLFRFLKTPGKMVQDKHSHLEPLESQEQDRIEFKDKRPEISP
Method in brief: as §1

ELF5 = target: T11, ELF5 (Homo sapiens, UniProt Q9UKW6-2 1-255); conditions: protein: recombinant; tags: N-terminal GST; dsDNA, one strand shown
T11 sequence: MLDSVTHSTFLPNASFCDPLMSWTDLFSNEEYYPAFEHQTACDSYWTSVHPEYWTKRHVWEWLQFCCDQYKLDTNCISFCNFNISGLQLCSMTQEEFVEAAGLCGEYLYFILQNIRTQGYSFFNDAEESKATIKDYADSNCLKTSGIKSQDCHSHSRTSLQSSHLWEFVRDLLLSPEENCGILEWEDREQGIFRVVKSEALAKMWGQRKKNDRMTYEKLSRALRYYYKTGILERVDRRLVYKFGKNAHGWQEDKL
Method in brief: as §1

ETV3 = target: T12, ETV3 (Homo sapiens, UniProt P41162-2 1-143); conditions: protein: recombinant; tags: N-terminal GST; dsDNA, one strand shown
T12 sequence: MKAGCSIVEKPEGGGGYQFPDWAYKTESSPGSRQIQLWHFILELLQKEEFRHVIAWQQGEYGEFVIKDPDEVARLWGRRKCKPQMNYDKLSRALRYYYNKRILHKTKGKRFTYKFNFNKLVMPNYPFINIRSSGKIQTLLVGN
Method in brief: as §1

ETV6 = ETV6 (Homo sapiens, UniProt P41212 1-452); conditions: protein: recombinant; tags: N-terminal GST; dsDNA, one strand shown
ETV6, sequence (P41212 whole entry): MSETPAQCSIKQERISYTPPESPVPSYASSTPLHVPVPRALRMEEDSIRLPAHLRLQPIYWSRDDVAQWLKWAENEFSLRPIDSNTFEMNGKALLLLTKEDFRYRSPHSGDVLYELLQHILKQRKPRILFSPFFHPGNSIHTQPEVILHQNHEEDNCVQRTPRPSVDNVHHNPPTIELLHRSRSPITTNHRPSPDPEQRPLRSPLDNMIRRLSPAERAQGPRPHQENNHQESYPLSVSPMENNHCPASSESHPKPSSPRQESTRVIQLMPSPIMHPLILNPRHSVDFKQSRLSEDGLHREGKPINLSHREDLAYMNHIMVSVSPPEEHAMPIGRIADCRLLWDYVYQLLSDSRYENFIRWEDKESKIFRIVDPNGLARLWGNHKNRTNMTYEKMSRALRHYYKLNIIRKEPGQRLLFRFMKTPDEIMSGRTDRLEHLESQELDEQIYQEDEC
Method in brief: as §1

For CCTGAA, the binding signal (FEV) was 1.4 fold enrichment (6-mer frequency, TF over GST control), the binding signal (ETV5) was 1.38 fold enrichment (6-mer frequency, TF over GST control) and the binding signal (HSF1) was 1.54 fold enrichment (6-mer frequency, TF over GST control). The binding signal (SPIC) was 1.28 fold enrichment (6-mer frequency, TF over GST control), the binding signal (ELF4) was 1.31 fold enrichment (6-mer frequency, TF over GST control) and the binding signal (ELK4) was 1.41 fold enrichment (6-mer frequency, TF over GST control). The binding signal (ETV2) was 1.47 fold enrichment (6-mer frequency, TF over GST control), the binding signal (ELF3) was 1.21 fold enrichment (6-mer frequency, TF over GST control) and the binding signal (CRX) was 1.22 fold enrichment (6-mer frequency, TF over GST control). For the same sequence, the binding signal (ETV1) was 1.38 fold enrichment (6-mer frequency, TF over GST control), the binding signal (ERF) was 1.37 fold enrichment (6-mer frequency, TF over GST control) and the binding signal (ETV3L) was 1.35 fold enrichment (6-mer frequency, TF over GST control). For the same sequence, the binding signal (ETS2) was 1.33 fold enrichment (6-mer frequency, TF over GST control), the binding signal (SPDEF) was 1.48 fold enrichment (6-mer frequency, TF over GST control) and the binding signal (ETV7) was 1.22 fold enrichment (6-mer frequency, TF over GST control). The binding signal (ELF5) was 1.5 fold enrichment (6-mer frequency, TF over GST control), the binding signal (ETV3) was 1.4 fold enrichment (6-mer frequency, TF over GST control) and the binding signal (ETV6) was 1.27 fold enrichment (6-mer frequency, TF over GST control).
